Here are results for 9 molecules from paper PMC5540273 (PLoS ONE, 2017).

Some test systems named below: CDC2L2; CDK2; CDK3; CDK4-cyclinD1; CDK4-cyclinD3; CDK4; CDK5; CDK7; CDK8; CDK9; CDKL1; CDKL2; CDKL3; CDKL5; CHEK1; CHEK2; CIT; CLK1.
Holding throughout (conditions): concentration: 1 μM,replicates: in singlicate; n = 1
The test system of a further experiment is T1, CDC2L5.
T1 construct: gene CDK13

The next experiment deals with T2, CDK11.
T2 construct: gene CDK19

Molecules are shown by their SMILES.
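Further: KINOMEscan kinase panel screen.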

As for `Cc1ccc(C(=O)Nc2ccc(Oc3ccc4nc(NC(=O)C5CC5)cn4c3)c(F)c2)c(=O)n1-c1ccccc1`, the “%Inh” value is listed as 7% in the experiment with CDC2L2; 0% in the experiment on CDC2L5; 88% in the experiment with CDK11; 1% in the experiment with CDK2; 36% in the experiment with CDK3; 21% with CDK4-cyclinD1. The “%Inh” value with CDK4-cyclinD3 is recorded as 0%; in the experiment with CDK4, 0%; in the experiment with CDK5, 0%; with CDK7 it was 76%; in the experiment with CDK8, 87%; with CDK9 it was 0%. Also, the “%Inh” value in the experiment on CDKL1 was found to be 41%; with CDKL2 it was 99.6%; with CDKL3, 0%; in the experiment with CDKL5, 0%; in the experiment with CHEK1, 0%; in the experiment with CHEK2 it was 0%. Also, the “%Inh” value with CIT amounted to 36%; in the experiment on CLK1, 0%.

For `Cn1ccc2ncnc(Oc3ccc(NC(=O)Nc4cnn(C(C)(C)C)c4)c(Cl)c3)c21`, the “%Inh” value in the experiment with CDC2L2 was determined as 0%; with CDC2L5 it was 45%; in the experiment with CDK11, 99.6%; with CDK2, 0%; in the experiment with CDK3, 0%; in the experiment with CDK4-cyclinD1, 0%. Moreover, the “%Inh” value with CDK4-cyclinD3 is recorded as 0%; in the experiment with CDK4, 0%; in the experiment with CDK5 it was 2%; in the experiment on CDK7, 27%; in the experiment on CDK8, 97.1%; in the experiment with CDK9, 0%. Further, the “%Inh” value with CDKL1 is reported as 21%; in the experiment with CDKL2 it was 10%; with CDKL3 it was 19%; in the experiment with CDKL5, 26%; in the experiment with CHEK1, 3%; in the experiment on CHEK2, 0%. The “%Inh” value in the experiment on CIT is 39%; in the experiment with CLK1, 0%.

For the molecule `CN(c1ccc2c(c1)nc(NCc1ccc(F)cc1)n2C)c1ccnc(Nc2ccc(CS(C)(=O)=O)cc2)n1.Cl` [GW813244], the “%Inh” value is 92.6% in the experiment with CDC2L2; 0% in the experiment with CDC2L5; 26% in the experiment with CDK11; 5% with CDK2; 6% in the experiment on CDK3; 0% in the experiment with CDK4-cyclinD1. The “%Inh” value is given as 10% in the experiment on CDK4-cyclinD3; 22% in the experiment on CDK4; 0% in the experiment on CDK5; 31% in the experiment on CDK7; 2% in the experiment on CDK8; 57% in the experiment with CDK9. Besides, the “%Inh” value in the experiment on CDKL1 is given as 30%; in the experiment with CDKL2, 40%; in the experiment on CDKL3, 20%; in the experiment on CDKL5, 0%; in the experiment on CHEK1, 0%; in the experiment on CHEK2, 0%. In addition, the entries for the “%Inh” value with CIT and in the experiment on CLK1 were 86% and 13%, respectively.

As to `CC(=O)Nc1nc2cnc(Nc3cc(NC(=O)c4cccc(CC(C)(C)C#N)c4)ccc3C)nc2s1`, the “%Inh” value in the experiment with CDC2L2 worked out at 16%; in the experiment with CDC2L5, 66%; in the experiment with CDK11, 79%; with CDK2, 15%; in the experiment with CDK3 it was 0%; in the experiment on CDK4-cyclinD1, 1%. Further, the “%Inh” value in the experiment with CDK4-cyclinD3 stood at 15%; in the experiment with CDK4, 45%; with CDK5, 14%; with CDK7 it was 36%; in the experiment on CDK8, 67%; in the experiment with CDK9, 10%. In addition, the “%Inh” value in the experiment on CDKL1 came out at 50%; with CDKL2, 99.5%; in the experiment with CDKL3, 41%; in the experiment on CDKL5, 0%; in the experiment with CHEK1, 0%; with CHEK2, 28%. Moreover, the entries for the “%Inh” value in the experiment on CIT and with CLK1 were 68% and 0%, respectively.

In the case of `C[C@@H]1CNc2c(sc3ccc4nc(-c5ccc(O)cc5)ccc4c23)C(=O)N1`, the “%Inh” value in the experiment with CDC2L2 is given as 6%; in the experiment with CDC2L5 it was 0%; with CDK11, 37%; in the experiment on CDK2 it was 0%; with CDK3 it was 12%; in the experiment on CDK4-cyclinD1, 30%. Moreover, the “%Inh” value with CDK4-cyclinD3 was found to be 0%; in the experiment on CDK4, 4%; in the experiment with CDK5, 25%; in the experiment with CDK7 it was 82%; in the experiment with CDK8 it was 63%; with CDK9, 67%. In addition, the “%Inh” value with CDKL1 is 15%; in the experiment on CDKL2, 0%; in the experiment on CDKL3, 5%; in the experiment with CDKL5, 0%; in the experiment on CHEK1, 0%; with CHEK2, 54%. For the same molecule, the “%Inh” value in the experiment with CIT is on record as 54%; in the experiment with CLK1, 97.3%.

For the molecule `C[C@@H]1CNc2c(sc3ccc4nc(-c5ccncc5)ccc4c23)C(=O)N1`, the “%Inh” value is 2% with CDC2L2; 0% in the experiment with CDC2L5; 25% in the experiment on CDK11; 0% in the experiment on CDK2; 0% in the experiment on CDK3; 0% in the experiment with CDK4-cyclinD1. For the same molecule, the “%Inh” value was found to be 2% in the experiment on CDK4-cyclinD3; 0% in the experiment on CDK4; 11% in the experiment on CDK5; 77% in the experiment on CDK7; 7% with CDK8; 44% in the experiment on CDK9. Besides, the “%Inh” value came out at 11% in the experiment with CDKL1; 0% in the experiment on CDKL2; 5% in the experiment with CDKL3; 0% in the experiment with CDKL5; 0% in the experiment on CHEK1; 18% in the experiment on CHEK2. Moreover, the “%Inh” value in the experiment on CIT was found to be 22%; in the experiment with CLK1, 92.9%.

On to `NC(=O)Nc1sc(-c2ccc(F)cc2)cc1C(N)=O` [GW789449], for which the “%Inh” value worked out at 0% in the experiment on CDC2L2; 14% with CDC2L5; 0% in the experiment with CDK11; 0% with CDK2; 17% in the experiment with CDK3; 30% with CDK4-cyclinD1. Moreover, the “%Inh” value was determined as 0% in the experiment with CDK4-cyclinD3; 0% in the experiment with CDK4; 0% in the experiment on CDK5; 19% in the experiment on CDK7; 46% in the experiment on CDK8; 0% in the experiment on CDK9. In addition, the “%Inh” value in the experiment with CDKL1 stood at 27%; with CDKL2, 17%; in the experiment on CDKL3 it was 10%; with CDKL5 it was 0%; in the experiment with CHEK1 it was 0%; in the experiment with CHEK2, 69%. The “%Inh” value was 27% in the experiment on CIT and 9% in the experiment with CLK1.

`CN1CCN(CCNc2nc3cc(Oc4ccc(NC(=O)Nc5cc(C(F)(F)F)ccc5F)cc4)ccc3[nH]2)CC1.Cl.Cl` [GW768504]: the “%Inh” value in the experiment with CDC2L2 came out at 7%; in the experiment on CDC2L5 it was 0%; in the experiment on CDK11, 47%; with CDK2, 0%; with CDK3 it was 6%; with CDK4-cyclinD1, 0%. Besides, the “%Inh” value with CDK4-cyclinD3 came to 0%; in the experiment on CDK4, 2%; in the experiment with CDK5, 0%; in the experiment on CDK7 it was 96.6%; in the experiment on CDK8, 55%; in the experiment on CDK9 it was 0%. Also, the “%Inh” value in the experiment with CDKL1 was 3%; in the experiment on CDKL2, 56%; with CDKL3, 43%; in the experiment with CDKL5, 0%; in the experiment on CHEK1, 0%; with CHEK2, 3%. The “%Inh” value came out at 67% in the experiment with CIT and 2% with CLK1.

Turning to `COc1cc2ncn(-c3cc(OCC4CCCCC4)c(C(N)=O)s3)c2cc1OC` [GSK204559], the “%Inh” value amounted to 6% in the experiment with CDC2L2; 0% with CDC2L5; 12% in the experiment on CDK11; 0% in the experiment on CDK2; 21% with CDK3; 0% in the experiment with CDK4-cyclinD1. The “%Inh” value with CDK4-cyclinD3 amounted to 0%; in the experiment with CDK4, 8%; in the experiment with CDK5, 0%; in the experiment with CDK7, 86%; with CDK8, 5%; in the experiment on CDK9 it was 0%. Also, the “%Inh” value in the experiment on CDKL1 is on record as 0%; with CDKL2 it was 1%; in the experiment with CDKL3, 0%; with CDKL5, 0%; in the experiment on CHEK1, 0%; with CHEK2, 0%. Besides, the “%Inh” value with CIT is on record as 10%; with CLK1, 35%.
